Test results: PubChem BioAssay (NCATS)
Inconclusive results are not listed. Activity calls are given as the source filed them. Calls follow the shape of the dose curve; as a rule, active = well fitted inhibition curve with a large enough effect; inconclusive = small, poorly fitted or top-dose-only effect; inactive = no such curve, though single readings can be large or run the other way.

The compounds below were run against Cytochrome P450 1A2 (Homo sapiens) (UniProt P05177) (assay: qHTS for inhibitors of CYPIA2 against the NCATS DSHEA and TCM libraries (AID 1919976)). Conditions: recombinant CYP1A2 enzyme activity, luminescence; series mostly up to 37 µM.
Chain of Cytochrome P450 1A2 (Homo sapiens) (P05177 whole entry, looked up): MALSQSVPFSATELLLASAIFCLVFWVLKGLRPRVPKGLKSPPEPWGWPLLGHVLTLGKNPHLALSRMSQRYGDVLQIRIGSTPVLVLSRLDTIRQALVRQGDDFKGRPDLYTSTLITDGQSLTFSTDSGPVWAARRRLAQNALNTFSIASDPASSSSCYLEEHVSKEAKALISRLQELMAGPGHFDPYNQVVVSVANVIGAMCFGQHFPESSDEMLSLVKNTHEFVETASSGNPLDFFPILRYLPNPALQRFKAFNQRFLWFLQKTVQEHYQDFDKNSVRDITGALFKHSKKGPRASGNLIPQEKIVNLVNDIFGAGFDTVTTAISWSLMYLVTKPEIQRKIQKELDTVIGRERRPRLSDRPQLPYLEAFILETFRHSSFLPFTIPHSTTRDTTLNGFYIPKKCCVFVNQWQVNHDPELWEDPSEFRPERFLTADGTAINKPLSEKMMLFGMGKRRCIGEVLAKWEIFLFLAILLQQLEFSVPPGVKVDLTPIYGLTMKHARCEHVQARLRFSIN
From the text: Assay Development and Screening Technology Laboratory (ADST)
National Center for Advancing Translational Sciences (NCATS), Rockville, MD
National Institute of Health (NIH), Bethesda, Maryland
Dietary Supplements and Natural Products have minor oversight of their safety and efficacy. We assembled a collection of Dietary Supplements and Natural Products (DSNP) as well as Traditional Chinese Medicinal (TCM) Plant extracts, which were screened against an in vitro panel of assays, including a liver cytochrome p450 enzyme panel, CAR/PXR signaling pathways, and P-gp transporter assays, to assess their activity. This pipeline facilitated the interrogation of Natural Product-Drug Interaction (NaPDI) through prominent metabolizing pathways. In addition, we compared the activity profiles of the DSNP/TCM substances with those of an approved drug collection. Many of the approved drugs have well-annotated mechanisms of action (MOA) while the MOAs for most of the DSNP and TCM samples remain unknown. Based on the premise that compounds with similar activity profiles tend to share similar targets or MOA, we clustered the library activity profiles to identify overlap with the NCATS Pharmaceutical Collection to predict the MOAs of the DSNP/TCM substances. Overall, we highlight four significant bioactivity profiles (measured by p-values) as examples of this prediction. To assess broad cytotoxicity, we employed screening against a HepG2 cell line. In addition, transporter-mediated drug interactions are utilized in the characterization of DDIs using a P-glycoprotein (P-gp) assays. To profile potential P-gp activity, a differential cell viability was measured against two cell lines: a parental KB-3-1 human cervical adenocarcinoma cell line and the drug-resistant subline KB-8-5-11 that overexpresses P-gp.
To this end, we profiled both collections for potential CAR and/or PXR activity, employing a previously published 1536-well qHTS assay.
[1] Lee TD, et al. A High-Throughput Screen of a Library of Therapeutics Identifies Cytotoxic Substrates of P-glycoprotein. Mol Pharmacol. Nov 2019;96(5):629-640. doi:10.1124/mol.119.115964
PROTOCOL TABLE (as described by Inglese J, Shamu CE and Guy RK. 2007)
SEQUENCE No. (e.g., 1, 2, 3, etc.); […] (e.g., Cells, Incubation, Reagent, etc.); VALUE; DESCRIPTION.
1; Reagent; 2 uL; cytochrome P450 enzyme and luciferin substrate or buffer only, white solid-bottom Greiner plate.
2; Compounds and control; 16 nL; Kalypsis pintool (Wako USA) equipped with a 1536-well pin head to transfer to the assay plates.
3; Incubation; 15 min; room temperature.
4; Reagent; 2 uL; nicotinamide adenine dinucleotide phosphate (NADPH).
5; Incubation; 30 - 45 min; room temperature in the dark.
6; Reagent; 4 uL; P450-Glo assay detection reagent.
7; Centrifuge; 1000 RPM; 15 seconds.
8; Incubation; 30 min; room temperature.
9; Read; Luminescence; ViewLux plate reader.
NOTES (numbers refer to Sequence numbers above)
1. A 2 uL mixture of corresponding enzymes and luciferin substrate (final concentrations CYP enzyme-specific and pro-luciferin substrate-specific) or minus-enzyme (assay buffer conditions supplied by the manufacturer for respective enzyme isoform; typically, 100 mM KPO4) and luciferin substrate were dispensed using a BioRAPTR FRD (Beckman Coulter, Brea, CA) into columns of a 1536-well white solid-bottom medium binding plate (Greiner Bio-One, Monroe, NC). Five isoforms of cytochrome P450 were used (CYP1A2, CYP2C9, CYP2C19, CYP2D6, and CYP3A4).
2. […] Intraplate controls furafylline (CYP1A2), sulfaphenazole (CYP2C9), ketoconazole (CYP2C19), quinidine (CYP2D6), and ketoconazole (CYP3A4) were used correspondingly.
3. Assay plates were incubated at room temperature for 15 min.
4-5. […]
Potency is read from the fitted curve at half-maximal effect.

Question: How did the Potency turn out when `COC1=C[C@@]23CCN(C)[C@H](Cc4ccc(OC)c(O)c42)C3=CC1=O` was run?
Answer: Its Potency is “inactive”.

Question: With `COc1cc2c(cc1O)CC1c3c(cc(O)c(OC)c3-2)CCN1C` (stereo not drawn) as the compound, how does the Potency read?
Answer: The Potency was 3.98 µM (active).

Question: `COC(=O)C1=CO[C@@H](C)[C@@H]2CN3CC[C@@]4(C(=O)Nc5ccccc54)[C@@H]3CC12` (stereo partly drawn) was tested. Which Potency did it give?
Answer: The Potency was “inactive”.

Question: How did the Potency turn out when `CC[C@@H]1CN2CC[C@]3(C(=O)Nc4ccccc43)[C@@H]2C[C@@H]1/C(=C\OC)C(=O)OC` was run?
Answer: The Potency was “inactive”.

Question: Which Potency does the source give for `C=C[C@H]1CN2CC[C@@]3(C(=O)Nc4ccccc43)[C@@H]2C[C@@H]1/C(=C\OC)C(=O)OC` here?
Answer: Its Potency is “inactive”.

Question: How did the Potency turn out when `COC1=CC(=O)O[C@@H](/C=C/c2ccc3c(c2)OCO3)C1` was run?
Answer: The Potency was 11.2 µM (active).

Question: `CCCCCCCCCCCCCCCCCCCC(=O)O` was tested. Which Potency did it give?
Answer: Its Potency is 22.4 µM (active).

Question: Which Potency does the source give for `C=C(C)[C@@H]1CCC(C)=C[C@H]1c1c(O)cc(CCCCC)cc1O` here?
Answer: The Potency was 11.2 µM (active).

Question: How did the Potency turn out when `COc1cc2c(cc1O)C[C@H]1c3c(cc(OC)c(O)c3-2)CCN1C` was run?
Answer: Its Potency is 10 µM (active).

Question: Which Potency does the source give for `N#CC(O[C@@H]1O[C@H](CO[C@@H]2O[C@H](CO)[C@@H](O)[C@H](O)[C@H]2O)[C@@H](O)[C@H](O)[C@H]1O)c1ccccc1` (stereo partly drawn) here?
Answer: The Potency was “inactive”.

Question: For `O=S(=O)(O)O`, which Potency is on record?
Answer: The Potency was 35.5 µM (active).

Question: Which Potency does the source give for `C=CCc1ccc2c(c1)OCO2` here?
Answer: The Potency was 15.8 µM (active).

Question: How did the Potency turn out when `COc1cc2c(cc1O)CC1NCCc3cc(OC)c(OC)c-2c31` (stereo not drawn) was run?
Answer: The Potency was 15.8 µM (active).
